Compound activity (PubChem BioAssay)
The entries come from a sample that favours hits as a whole.
Dicer processing: inhibitors of Dicer pre-microRNA processing, primary screen, biochemical, cat-ELCCA, chemiluminescence | cat-ELCCA pre-miR-21 Dicer processing; hits give high values | z-score at 25 µM | 6% of 47,000 active | AID 1347074, 2019; in the data active = z-score above about 3, passing the limit was not always enough;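 also: plate controls were vehicle for no effect and no enzyme for full effect; higher signal means more uncleaved substrate so more Dicer inhibition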
An asterisk follows results filed as active.

SMILES	Dicer processing
CCOC(=O)C1C2C=CC3(CN(CC4CCCO4)C(=O)C13)O2 (centres undefined)	-0.46
COc1ccc(S(=O)(=O)N2CCN(C)CC2)cc1C	4*
O=C(Nc1cscc1S(=O)(=O)c1ccccc1Cl)c1ccc(C(F)(F)F)cc1	-1.3
O=[N+]([O-])C1=Cc2ccccc2OC1c1ccc(C2Oc3ccccc3C=C2[N+](=O)[O-])cc1 (centres undefined)	1.2
O=c1sc2ccccc2c(Nc2ccccc2)c1[N+](=O)[O-]	3.6*
O=[N+]([O-])c1cc(Cl)ccc1N1CCSCC1	-0.79
CCOC(=O)c1sc(=S)n(-c2ccc(OC)cc2)c1C	4.2*
O=C1/C(=C/c2ccc(Cl)cc2)N=C(c2ccccc2)N1c1ccc(F)cc1	7.9*
COc1ccc(-c2nnc3c4ccccc4c(C)nn23)cc1S(=O)(=O)N(C)C1CCCCC1	0.88
CCCCCSc1nc(C)c(CC(=O)O)c(=O)[nH]1	-2
COc1ccc(CN2CCN(C(c3ccc(F)cc3)c3ccc(F)cc3)CC2)c(OC)c1OC	-0.5
N/C(=N\NC(=O)Nc1ccccc1)c1ccc(C(F)(F)F)cn1	2.2
N#CC1C(=O)NC(N2CCN(c3ccccc3)CC2)=NC12CCCCC2 (centres undefined)	-0.23
COc1ccc(-c2csc(Nc3ncccn3)n2)cc1OC	0.07
COc1ccc(C2=Nc3cccc4cccc(c34)N2)cc1	0.66
Cc1ccc2nc(SCc3nc(-c4cccs4)no3)[nH]c2c1	-0.45
CNc1nc2c(c(=O)n(C)c(=O)n2C)n1CC(O)COc1ccccc1 (centres undefined)	-0.84
CCCC(=O)Nc1ccc(OCC(O)CNC(C)C)c(C(C)=O)c1 (centres undefined)	1
O=C(NCC1CCCO1)C1Sc2nnc(-c3ccccc3)n2NC1c1ccc(F)cc1 (centres undefined)	-0.07
Cn1nc(C(F)(F)F)c(-c2ccccc2)c1N1C(=O)C2C3C=CC(C3)C2C1=O (centres undefined)	-0.37
CCCn1nnc2sc3c(c2c1=O)CCCC3	0.7
CC1c2ccsc2CCN1S(=O)(=O)c1ccccc1 (centres undefined)	3*
N#CC1=C(N)Oc2c(ccc3ccccc23)C1c1ccc(Cl)cc1 (centres undefined)	0.62
CCOC(=O)c1ccc(-n2c(=S)[nH]c3ccccc32)cc1	0.48
O=C(NCC1NCCc2ccccc21)C1CCCCC1 (centres undefined)	1.5
SMILES	Dicer processing
Cc1cc([N+](=O)[O-])nn1CC(=O)Nc1cnc2ccccc2c1	3.5*
O=C(NCC1CCS(=O)(=O)C1)Oc1ccccc1 (centres undefined)	1.1
CCOC(=O)CNC(=O)c1ccc([N+](=O)[O-])o1	2.6
CC1(C)Cc2c(c(N3CCOCC3)nc3sc4c(NCCCO)ncnc4c23)CO1	7
O=c1c2cnn(-c3ccccc3)c2nc(-c2ccco2)n1-c1ccccc1	-0.43
CC1(C)CC(=O)c2cnn(-c3nc4ccccc4[nH]3)c2C1	-0.77
C=CCN1C(=O)SC(CC(=O)O)C1=O (centres undefined)	-0.77
Nc1ccc(CCc2nc3cc(N)ccc3o2)cc1	3.9*
CCOc1ccc(S(=O)(=O)N2c3ccc(C)cc3C(C)=CC2(C)C)cc1	3.5*
N#C/C(=C\c1ccc2c(c1)CCO2)S(=O)(=O)c1ccc(Cl)cc1Cl	0.45
Cc1ccc(-c2cc(O)cc3sc(=O)oc23)cc1	8.1*
Cn1ncc(C(=O)Nc2ccc(F)cc2F)c1[N+](=O)[O-]	-1.4
COc1ccc(COC(=O)C2=C(C)NC3=C(C(=O)CCC3)C2c2cc3c(cc2Cl)OCO3)cc1 (centres undefined)	4.2*
CC(=O)Oc1ccc2oc3c(c2c1)C(=O)CCC3	4.8*
CCN(CC)c1ccc2c(c1)OC(N)=C(C#N)C2c1ccc(Cl)cc1 (centres undefined)	-0.3
N#Cc1c2c(c(=O)n3c1[nH]c1ccccc13)CCC2	2
CCCCCC1(C(=O)OCC)CC(C)(c2csc(N)n2)OC1=O (centres undefined)	-0.97
COc1ccc(-c2cc(C(=O)O)c3ccccc3n2)c(OC)c1	4.5*
COc1cc(C2C3=C(CC(C)(C)CC3=O)Nc3ncnn32)ccc1OCCC(C)C (centres undefined)	2.7
Cc1cc2n(n1)C(c1ccccc1Cl)Nc1c(C)cccc1-2 (centres undefined)	5.9*
Cc1ncc(CCCCN(C)C)c2c1[nH]c1ccccc12	7.7*
CC(C)(C)NC(=O)c1cnn2c(C(F)F)cc(-c3ccccc3)nc12	1.8
COc1ccc(C2=Nc3ccccc3SC(c3cccc(O)c3)C2)c(O)c1 (centres undefined)	-0.77
CCN(CC)c1ncnc2c1nnn2Cc1ccccc1	-0.15
CC1=CC(C)(C)N2C(=O)C(=O)c3cc(OC(=O)c4ccccc4Br)cc1c32	1.7
SMILES	Dicer processing
Cc1c(CCN2CCOCC2)c(N2CCOCC2)n2c(nc3ccccc32)c1C#N	-0.55
CC1=C(C(=O)OC(C)C)C(c2ccccc2)C2=C(CCCC2=O)N1 (centres undefined)	-1.1
COc1cccc(C2Sc3ccccc3NC3=C2C(=O)c2ccccc23)c1OC (centres undefined)	3.6*
CC1(C)CC(=O)c2cc(C(=O)Nc3ccc(Br)cc3)c(=O)n(-c3ccc(Cl)cc3)c2C1	1.1
CCOc1cc(C2C(C#N)=C(N)Oc3n[nH]c(-c4ccccc4)c32)ccc1OC(=O)N1CCOCC1 (centres undefined)	-6.2
COc1ccccc1N1CCN(c2nnc(C)c3ccccc23)CC1	-0.71
CCN(CC)CCOC(=O)C(c1ccccc1)C1CCCCC1 (centres undefined)	-0.55
CCOC(=O)Cc1csc(NC(=O)Nc2cccs2)n1	-0.2
Cc1ccc(/C=C/c2nn3c(-c4ccco4)nnc3s2)cc1	3.2*
COc1ccc(/C=N/NC(=O)c2sc(=S)n(-c3ccccc3)c2N)cc1	-0.24
N#Cc1c[nH]n2c(=O)c3c(nc12)CCC3	2.1
Cc1ccc(C2CC(C(F)(F)F)n3nc(C(=O)N4CCCCC4)c(Cl)c3N2)cc1 (centres undefined)	0.49
OCC#CCSc1nc2ccccc2n1Cc1ccccc1	-2.4
CC(C)(C)C(=O)c1cn(CC(=O)O)c2ccccc12	0.33
CCOC(=O)c1c(NC(=O)CN(CC)CC)sc2c1CCCC2	-0.77
C=CC[n+]1ccc(/C=C2\Sc3ccccc3N2C)cc1	0.4
CCOC(=O)c1sc2sc(-c3ccn[nH]3)c(C)c2c1C	-0.4
CN1c2ccc(Cl)cc2C(=O)NC1C1CC=CCC1 (centres undefined)	-0.47
c1ccc2nc(N3CCOCC3)c(N3CCOCC3)nc2c1	-0.17
Cc1cc(C)cc(Oc2coc3cc(OC(=O)c4cccs4)ccc3c2=O)c1	1.8
COC(=O)/C=C1/OC(c2ccc(Cl)cc2)=CC1=O	-0.55
C(=C\N1CCCCCC1)/c1nnnn1-c1ccc(-c2ccccc2)cc1	0.04
Cc1[nH][nH]c(=O)c1C(c1ccc(O)cc1)c1c(C)[nH][nH]c1=O	-7.2
CC(=O)Nc1ccc2nc(C)sc2c1	-1.5
Cn1nccc1NS(=O)(=O)c1cccc(Cl)c1	-0.68
SMILES	Dicer processing
Cc1nc(-c2c(C(=O)NNC(=O)Nc3cccc(Cl)c3)noc2C)cs1	2.9
C/C(=C\c1ccc(N)cc1)c1nc2ccccc2[nH]1	3*
CC(C)N1CCC(=O)N(c2ccccc2)C1=O	-0.75
O=C(NC(=S)N1CCCC1)c1ccccc1	1.2
Oc1ccccc1-c1nc2ccccc2o1	-0.43
CCOC(=O)c1c(C)n(-c2ccccc2)c2c1cc(O)c1ccccc12	-1.9
Cc1ccc2nc(SCc3nc(-c4ccccc4C)no3)[nH]c2c1	3*
CCC12CCCN3CCC4(C(=C(C(=O)OC)C1)Nc1ccccc14)C32 (centres undefined)	-3
